# Values without a mark were called inactive. Records with an inconclusive call do not appear. Where a call stands in place of a potency, no number is given. Active and inactive are the calls of the source. Unless noted, calls come from the whole dose curve; as a rule, active = well fitted curve in the direction sought with a large enough effect in the repeat runs; inconclusive = weak or mixed curves; inactive = flat fitted curve, though single readings scatter.
# Columns and labels:
# [1] = qHTS assay to test for compound auto fluorescence at 460 nm (blue) in HEK293 cell free culture (AID 720681)
# Method in brief: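 Blue fluorescence (Ex 405/Em 460 nm, triamterene-equivalent) was read immediately after pin transfer of compound or DMSO into medium (DMEM, 10% FBS) without cells.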
# [2] = qHTS assay to test for compound auto fluorescence at 535 nm (green) in HEK293 cell free culture (AID 720682)
# Method in brief: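 Using fluorescein as calibrant, autofluorescence was quantified at 485/535 nm in cell-free DMEM containing 10% FBS after pintool addition of compound or vehicle.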
# [3] = qHTS assay to test for compound auto fluorescence at 590 nm (red) in HEK293 cell free culture (AID 720683)
# Method in brief: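 Red-channel autofluorescence of compounds in culture medium (DMEM, 10% FBS), no cells, measured at 540/590 nm. Rose Bengal sodium is the reference fluorophore for equivalence.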
# [4] = qHTS assay to test for compound auto fluorescence at 590 nm (red) in HepG2 cell free culture (AID 720684)
# Method in brief: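 No cells present: MEM + 10% FBS only. Compound pinned in, red label read (540/590 nm). Activity = fluorescence equivalent to Rose Bengal sodium.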
# [5] = qHTS assay to test for compound auto fluorescence at 460 nm (blue) in HepG2 cell free culture (AID 720685)
# Method in brief: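 Cell-free plates of MEM plus 10% FBS received 23 nL compound or DMSO vehicle; blue-channel (405/460 nm) intensity scored against triamterene as reference fluorophore.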
# [6] = qHTS assay to test for compound auto fluorescence at 535 nm (green) in HepG2 cell free culture (AID 720686)
# [7] = qHTS assay to test for compound auto fluorescence at 460 nm (blue) in HepG2 cells (AID 720687)
# Method in brief: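 Blue-channel autofluorescence (Ex/Em 405/460 nm, triamterene-equivalent) was measured after 1 hr compound exposure at 37 C, 5% CO2. Cells were HepG2, plated overnight at 37 C in MEM plus 10% FBS.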
# [8] = target: Glucocorticoid receptor (Homo sapiens) (UniProt P04150); assay: qHTS assay to identify small molecule agonists of the glucocorticoid receptor (GR) signaling pathway (AID 720691; active = well fitted activation curve with a large enough effect in the signal ratio in the repeat runs, not every such curve was filed as active; the % refers to the signal ratio)
# Method in brief: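 Measures GR pathway activation through a GRE-beta-lactamase reporter stably integrated in HeLa cells, with 18 h compound treatment at 37 C and fluorescence detection using a FRET substrate.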
# [9] = target: Glucocorticoid receptor (Homo sapiens) (UniProt P04150); assay: qHTS assay to identify small molecule antagonists of the glucocorticoid receptor (GR) signaling pathway (AID 720692; active = well fitted inhibition curve with a large enough effect in the signal ratio in the repeat runs, not every such curve was filed as active; the % refers to the signal ratio; note: potency is the fitted concentration of half-maximal effect)
# Method in brief: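 Tox21 10K library screened in concentration-response for blockade of dexamethasone (5 nM final)-induced GRE-bla reporter activity in HeLa cells; 18 h treatment, fluorescence read.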
# Sequence of Glucocorticoid receptor (Homo sapiens) (P04150 whole entry, looked up): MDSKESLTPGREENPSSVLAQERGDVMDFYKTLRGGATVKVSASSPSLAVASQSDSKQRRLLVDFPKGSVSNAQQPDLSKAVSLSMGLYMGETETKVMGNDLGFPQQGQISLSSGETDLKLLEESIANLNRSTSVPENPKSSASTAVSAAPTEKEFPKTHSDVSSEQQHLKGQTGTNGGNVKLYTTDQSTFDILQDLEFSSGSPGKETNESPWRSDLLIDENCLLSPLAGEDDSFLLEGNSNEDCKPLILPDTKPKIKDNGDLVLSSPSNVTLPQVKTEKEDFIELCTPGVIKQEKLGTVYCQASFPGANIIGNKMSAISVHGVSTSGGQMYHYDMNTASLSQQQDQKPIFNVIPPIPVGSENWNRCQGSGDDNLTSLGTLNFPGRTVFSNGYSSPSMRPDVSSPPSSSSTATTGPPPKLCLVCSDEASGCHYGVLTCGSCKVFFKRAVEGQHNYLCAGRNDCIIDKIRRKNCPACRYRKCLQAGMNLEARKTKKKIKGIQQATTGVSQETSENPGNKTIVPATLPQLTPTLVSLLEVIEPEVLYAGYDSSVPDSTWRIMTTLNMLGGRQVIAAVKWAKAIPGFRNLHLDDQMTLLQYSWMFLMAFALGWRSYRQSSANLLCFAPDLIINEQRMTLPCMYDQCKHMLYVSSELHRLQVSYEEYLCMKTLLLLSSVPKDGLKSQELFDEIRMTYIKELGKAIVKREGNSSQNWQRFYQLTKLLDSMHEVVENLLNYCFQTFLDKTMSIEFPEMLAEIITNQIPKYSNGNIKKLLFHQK
smiles,measurement,setting,value
Cc1ccccc1S,Potency,[1],inactive
same,outcome,[2],inactive
same,outcome,[3],inactive
same,outcome,[4],inactive
same,Potency,[5],inactive
same,outcome,[6],inactive
same,Potency,[7],inactive
CC(=O)NC1(c2cccc(F)c2)CCN(CC[C@@]2(c3ccc(Cl)c(Cl)c3)CN(c3ccccc3)C(=O)CO2)CC1,Potency,[1],inactive
same,outcome,[2],inactive
same,outcome,[3],inactive
same,outcome,[4],inactive
same,Potency,[5],inactive
same,outcome,[6],inactive
same,Potency,[7],inactive
CC(C)Nc1cccnc1N1CCN(C(=O)c2cc3cc(NS(C)(=O)=O)ccc3[nH]2)CC1,Potency,[1],inactive
same,outcome,[2],inactive
same,outcome,[3],inactive
same,Potency,[5],inactive
same,outcome,[6],inactive
same,Potency,[7],inactive
same,Potency,[8],inactive
Cc1cc(O)ccc1O,Potency,[1],inactive
same,outcome,[2],inactive
same,outcome,[3],inactive
same,outcome,[4],inactive
same,Potency,[5],inactive
same,outcome,[6],inactive
same,Potency,[7],inactive
CC(C)(O)c1ccc(CNC(=O)c2cccnc2Oc2ccc3nonc3c2)cc1,Potency,[1],inactive
same,outcome,[2],inactive
same,outcome,[3],inactive
same,outcome,[4],inactive
same,Potency,[5],inactive
same,outcome,[6],inactive
same,Potency,[7],inactive
same,Potency,[8],inactive
C=C1c2cccc(O)c2C(O)=C2C(=O)[C@]3(O)C(O)=C(C(N)=O)C(=O)[C@@H](N(C)C)[C@@H]3[C@@H](O)[C@H]12,"fluorescence, % of fluorescent control",[1],1.43% [at 18.6 µM]
same,activity change,[2],-0.0974% [at 18.6 µM]
same,"fluorescence, % of fluorescent control",[3],0.464% [at 18.6 µM]
same,"fluorescence, % of Rose Bengal",[4],-0.515% [at 18.6 µM]
same,"fluorescence, % of fluorescent control",[5],1.61% [at 18.6 µM]
same,"fluorescence, % of fluorescein control",[6],-0.0019% [at 18.6 µM]
same,"fluorescence, % of fluorescent control",[7],1.19% [at 18.6 µM]
same,Potency,[8],inactive
CCOC(=O)c1ccc(C#Cc2ccc3c(c2)C(C)(C)CCS3)nc1,outcome,[2],inactive
same,outcome,[3],inactive
same,outcome,[4],inactive
same,outcome,[6],inactive
Nc1ncnc2c1ncn2[C@H]1CC[C@@H](CO)O1,Potency,[1],inactive
same,outcome,[2],inactive
same,outcome,[3],inactive
same,Potency,[5],inactive
same,outcome,[6],inactive
same,Potency,[7],inactive
Cc1ccc2c(Br)cc(Br)c(O)c2n1,Potency,[1],inactive
same,outcome,[2],inactive
same,outcome,[3],inactive
same,outcome,[4],inactive
same,Potency,[5],inactive
same,outcome,[6],inactive
same,Potency,[7],inactive
same,Potency,[9],23.9 µM (active)
CC1CC(OC(=O)C(O)c2ccccc2)CC(C)(C)N1C (stereo unspecified),Potency,[1],inactive
same,outcome,[2],inactive
same,outcome,[3],inactive
same,outcome,[4],inactive
same,Potency,[5],inactive
same,outcome,[6],inactive
same,Potency,[7],inactive
same,Potency,[8],inactive
same,Potency,[9],inactive
C=C(C)C(=O)OCCCCCCCCCCCCC,Potency,[1],inactive
same,outcome,[2],inactive
same,outcome,[3],inactive
same,outcome,[4],inactive
same,Potency,[5],inactive
same,outcome,[6],inactive
same,Potency,[7],inactive
COc1ccccc1N1CCN(CC(O)COc2cccc3ccccc23)CC1 (stereo unspecified),Potency,[1],inactive
same,outcome,[2],inactive
same,outcome,[3],inactive
same,outcome,[4],inactive
same,Potency,[5],inactive
same,outcome,[6],inactive
same,Potency,[7],inactive
same,Potency,[8],inactive
CC1=Nc2ccc3ccccc3c2C1(C)C,Potency,[1],inactive
same,outcome,[2],inactive
same,outcome,[3],inactive
same,outcome,[4],inactive
same,Potency,[5],inactive
same,outcome,[6],inactive
same,Potency,[7],inactive
c1ccc(C[n+]2cccc3ccccc32)cc1,Potency,[1],inactive
same,outcome,[2],inactive
same,outcome,[3],inactive
same,outcome,[4],inactive
same,Potency,[5],inactive
same,outcome,[6],inactive
same,Potency,[8],inactive
same,Potency,[9],inactive
Nc1nnc(-c2ccc([N+](=O)[O-])o2)o1,Potency,[1],inactive
same,outcome,[2],inactive
same,outcome,[3],inactive
same,outcome,[4],inactive
same,Potency,[5],inactive
same,outcome,[6],inactive
same,Potency,[7],inactive
CN1C(=O)c2ccccc2C1=O,Potency,[1],inactive
same,outcome,[2],inactive
same,outcome,[3],inactive
same,outcome,[4],inactive
same,Potency,[5],inactive
same,outcome,[6],inactive
same,Potency,[7],inactive
same,Potency,[8],inactive
CCN(CC)CCNC(=O)COc1ccc(OC)cc1,Potency,[1],inactive
same,outcome,[2],inactive
same,outcome,[3],inactive
same,outcome,[4],inactive
same,Potency,[5],inactive
same,outcome,[6],inactive
CC(CO)CO,Potency,[1],inactive
same,outcome,[2],inactive
same,outcome,[3],inactive
same,outcome,[4],inactive
same,Potency,[5],inactive
same,outcome,[6],inactive
same,Potency,[7],inactive
same,Potency,[8],inactive
same,Potency,[9],inactive
CC1CC(C)C(=O)C1=O (stereo unspecified),Potency,[1],inactive
same,outcome,[2],inactive
same,outcome,[3],inactive
same,outcome,[4],inactive
same,Potency,[5],inactive
same,outcome,[6],inactive
same,Potency,[7],inactive
CC(C)=CC(=O)C=C(C)C,Potency,[1],inactive
same,outcome,[2],inactive
same,outcome,[3],inactive
same,outcome,[4],inactive
same,Potency,[5],inactive
same,outcome,[6],inactive
same,Potency,[7],inactive
CCC(=O)C1CC(C(C)C)CC=C1C (stereo unspecified),Potency,[1],inactive
same,outcome,[2],inactive
same,outcome,[3],inactive
same,outcome,[4],inactive
same,Potency,[5],inactive
same,outcome,[6],inactive
same,Potency,[7],inactive
same,Potency,[8],inactive
Oc1cccc(Nc2ccccc2)c1,Potency,[1],inactive
same,outcome,[2],inactive
same,outcome,[3],inactive
same,outcome,[4],inactive
same,Potency,[5],inactive
same,outcome,[6],inactive
same,Potency,[7],inactive
same,Potency,[8],inactive
CCCCCC[C@@H](O)C/C=C\CCCCCCCC(=O)OCC(O)CO (stereo partly specified),Potency,[1],inactive
same,outcome,[2],inactive
same,outcome,[3],inactive
same,outcome,[4],inactive
same,Potency,[5],inactive
same,outcome,[6],inactive
same,Potency,[7],inactive
same,Potency,[8],inactive
CCC1NC(=O)c2cc(S(N)(=O)=O)c(Cl)cc2N1 (stereo unspecified),"fluorescence, % of fluorescent control",[1],-0.0955% [at 18.6 µM]
same,activity change,[2],-0.178% [at 18.6 µM]
same,"fluorescence, % of fluorescent control",[3],-0.121% [at 18.6 µM]
same,"fluorescence, % of Rose Bengal",[4],-0.427% [at 18.6 µM]
same,"fluorescence, % of fluorescent control",[5],-0.0342% [at 18.6 µM]
same,"fluorescence, % of fluorescein control",[6],0.0837% [at 18.6 µM]
same,"fluorescence, % of fluorescent control",[7],-0.0496% [at 18.6 µM]
same,Potency,[8],inactive
O=C1c2ccccc2C(=O)C1c1ccc(Br)cc1,Potency,[1],inactive
same,outcome,[2],inactive
same,outcome,[3],inactive
same,outcome,[4],inactive
same,Potency,[5],inactive
same,outcome,[6],inactive
same,Potency,[7],inactive
CC(=O)Nc1ccc(C)cc1C,Potency,[1],inactive
same,outcome,[2],inactive
same,outcome,[3],inactive
same,outcome,[4],inactive
same,Potency,[5],inactive
same,outcome,[6],inactive
same,Potency,[7],inactive
